Pf Dd2 inh: qHTS Primary assay for Inhibitors of Plasmodium falciparum Dd2 growth in vitro; P. falciparum Dd2 growth, SYBR Green, 72 h; Potency, µM (highest dose often 28.9 µM), without a hit: at the highest dose activity, negative = inhibition, actives largely listed as inhibitors; 120,000 compounds, 4.3% hits; AID 1347417, 2020; active = well fitted inhibition curve with a large enough effect;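 note: plate controls were DMSO vehicle for no effect and reference drug for full effect; nearly all actives have a fitted effect of over 65% in size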
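Readout: SYBR Green fluorescence, 485 nm excitation, 535 nm emission, after ~16 h lysis at 37C. Before that, Dd2-infected red cells (2.5% hematocrit) grew 72 h with compound, 29 uM top final concentration.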
* = called active by the depositor; i = inactive; [ ] = dose if it differs, or a comment. Many of the other results were omitted from the sample, so hits are more common in it than they were. Potency is the fitted concentration of half-maximal effect.

SMILES | Pf Dd2 inh
Cc1ccccc1Cn1c2ccccc2c2cnn(CC(=O)NCc3cccc(Cl)c3)c(=O)c21 | -5%
COCCN1CCC(CN(C)C(=O)C(N)c2c(C)n[nH]c2C)CC1 (centres undefined) | -7%
COc1ccc(-c2noc(N3CCC(C(=O)N4CCN(c5cccc(C)c5C)CC4)CC3)n2)cc1 | 32%
Cc1cccc(C(=O)N2CCc3cc(CNC(=O)c4ccc(Br)o4)ccc32)c1 | 1.3µM*
Cc1cccc(CSc2nc3cccnc3n2Cc2ccc(C(=O)NCc3ccco3)cc2)c1 | -14%
Cn1ccc(C(=O)N2CCCC(CCc3ccccc3C(F)(F)F)C2)n1 (centres undefined) | -7%
Cc1ccc(-c2nnc(C3CN(C(=O)Cc4cccc(F)c4)CC34CCOCC4)o2)cc1 (centres undefined) | i
O=C(c1ccc(C(F)(F)F)cc1)N1CCCC2(C1)C(=NC1CCCCC1)NC(=O)N2c1cc(F)cc(F)c1 (centres undefined) | 41%
COC(=O)c1ccccc1NC(=O)C1CCCN(c2ncnc3onc(C)c23)C1 (centres undefined) | -2%
O=C1NC2(CCN(C(=O)c3ccccc3)C2)N=C1c1cccnc1 (centres undefined) | 17%[44.1 µM]
COc1cc(Cl)c(C)cc1NC(=O)c1ccc(CN2C(=O)CCn3nc(C)cc32)cc1 | -3%
O=C(NCc1ccncc1)c1cn(C2CN(C(=O)Nc3ccc4c(c3)OCCO4)C2)nn1 | -11%
CCOC(=O)c1c(NC(=O)CSc2cn(CCNC(=O)c3ccccc3F)c3ccccc23)sc2c1CCCC2 | -28%
CN(C(=O)c1ccnc(-c2nnc3ccc(N4CCOCC4)nn23)c1)c1ccccc1 | -11%[44.1 µM]
O=C(Cn1cccc1-c1nc(-c2ccccc2)no1)Nc1cccc(Cl)c1 | 2.5µM*
COc1ccc(-c2nc(C)nc3c2CCN(CC2CC2)CC3)cc1 | i
CCn1cc(C(=O)NCCCN(CC(C)C)CC(C)C)c(=O)c2cc(S(=O)(=O)N3CCc4ccccc4C3)ccc21 | 2%
COc1ccc(NC(=O)Nc2ccc(C)n(CC(=O)Nc3ccc(C)c(C)c3)c2=O)cc1 | -24%
COc1ccc(C(=O)NCC(=O)N2CCCCCCNC(=O)CC2c2ccccc2)c(OC)n1 (centres undefined) | 8.9µM*
Cc1ccc(Cn2c(CN3CCC(C(=O)NCCc4ccccc4)CC3)cc3ccccc32)cc1 | 7.9µM*
O=C(c1ccsc1)N1CCC(Oc2ccccc2-c2nc(C3CC3)no2)C1 (centres undefined) | -4%
COc1ccc(OC)c(CNCc2c(C(=O)O)n(Cc3ccccc3)c3cc(OC)ccc23)c1 | i
COc1cc(-c2nc(C3CC(=O)N(c4ccc(Cl)cc4)C3)no2)cc(OC)c1OC (centres undefined) | -22%
O=C1NC(=NC2CCCCC2)C2(CCN(CC3CC3)CC2)N1c1cc(F)cc(F)c1 | -25%
COc1ccc(-n2ncc(C(=O)Nc3ccc(C)cc3Cl)c2C2CCN(C(=O)OC(C)(C)C)CC2)cc1 | -7%
SMILES | Pf Dd2 inh
Cc1cc2c(-c3cccc(S(C)(=O)=O)c3)nc(-c3c(C)noc3C)cc2[nH]1 | -1%[44.1 µM]
COC[C@H]1CCCN1C(=O)[C@@H](C)C1CC[C@@]2(C)CC[C@H](NC(=O)c3ccc(C#N)cc3)[C@@H](C)[C@@H]2[C@H]1O (some centres undefined) | -28%
c1cncc(CN2CCn3c(nnc3C3CCCNC3)C2)c1 (centres undefined) | 17%[44.1 µM]
CCOc1ccccc1N1CC(c2nc3ccccc3n2CCCCOc2cc(C)ccc2C)CC1=O (centres undefined) | -12%
COc1ccc(-c2c(C)c3ccc(O)c(CN4CCOCC4)c3oc2=O)cc1 | 8.9µM*
COc1ccc(-c2ccc3c(c2)C(=O)N2CC[C@H](NC(=O)c4cccs4)[C@H]2C(=O)N3)cc1 | -1%
COc1cc2c(cc1OC)C(CC(=O)O)N(C(=O)Nc1cc(OC)c(OC)c(OC)c1)CC2 (centres undefined) | i
COC[C@@H]1CN(C(=O)c2ccoc2C)C[C@H]1c1nc(C)no1 | 19%
CCOC(=O)c1sc2ccccc2c1S(=O)(=O)Nc1cc(OC)ccc1OC | 53%
CCCCOc1ccccc1C1CC(=O)Nc2ccc3ccccc3c21 (centres undefined) | 14µM*
CCOC(=O)N1CCN(C(=O)Cn2ncc3c4ccccc4n(Cc4ccc(F)cc4)c3c2=O)CC1 | 10µM*
O=C(NCc1ccc(F)cc1)C1CCc2nnc(-c3ccc(Cl)cc3Cl)n21 (centres undefined) | 3.2µM*
Cc1cc(C(=O)N2CCC3(CC2)C(=O)N(C)c2ccccc23)nn1C | 22%
CCOCC(=O)N1CC(F)(F)C[C@H]1c1nc(C(=O)NC)no1 | 42%
CN(C)c1cccc(-c2nccc3c(=O)cc(N4CCOCC4)oc23)c1 | -29%[44.1 µM]
COC(=O)[C@@H]1Cc2ncn(Cc3ccccc3)c2CN1S(=O)(=O)c1cccc(C(F)(F)F)c1 | i
COc1cccc(NC(=O)c2cccc3c(=O)c4c([nH]c23)CCCC4)c1 | 0.89µM*
O=C1NCCCCCN(Cc2cccnc2)[C@H]2CCC[C@@H]12 | i
COc1ccc(-c2nc3cc(C)ccc3cc2CN2CCC[C@@H]2C(N)=O)cc1OC | -43%
CCC(C)NC(=O)C(NC(=O)c1ccc(C)cc1)C1CCN(C(=O)c2cccc(F)c2)CC1 (centres undefined) | 10µM*
COc1ccc(-c2cc3c(ccn3C)c(C(=O)NCc3c(C)cc(C)[nH]c3=O)n2)cc1 | -26%[44.1 µM]
O=C(CCC1CCN(C(=O)c2cc(C3CC3)[nH]n2)CC1)N1CCC(Cc2ccccc2)CC1 | i
Cc1ccc(/C=C/c2onc(C)c2S(=O)(=O)N2CCC(C(=O)Nc3ccc(Br)c(C)c3)CC2)cc1 | 2%
CCCCc1cc(C[C@@H]2C[C@H](NC(=O)C(C)(C)C)C2(C)C)no1 | i
COC1CCN(CC2CCCCCN2C(=O)c2ccoc2)CC1 (centres undefined) | 0%
SMILES | Pf Dd2 inh
CCC(=O)N1CCc2cc(S(=O)(=O)NC(C(=O)NCc3ccccc3Cl)C(C)C)ccc21 (centres undefined) | i
COc1cccc(CC(=O)NCC2CCCCC(=O)N2)c1 (centres undefined) | -1%
Clc1ccc2nc(-c3ccc(N4CCOCC4)cc3)c(Nc3ccccc3)n2c1 | -29%
Cn1nccc1C(=O)N1CCC2(CC1)OC(=O)N(Cc1ccccc1C#N)C2(C)c1ccccc1 (centres undefined) | 10µM*
Cc1nn(-c2ccc(C(F)(F)F)cc2)c(C)c1[C@@H]1C=C[C@@H](NC(=O)CSCC(=O)O)C1 | i
O=C(O)c1cccnc1OC1CCNCC1 | 27%
CC1CCCCN1CCCNC(=O)Cn1ncc2c3ccccc3n(C)c2c1=O (centres undefined) | i
CC1=C(C(=O)Nc2ccc(C)cc2C)C(c2ccc(C(C)C)cc2)n2nc(C(F)(F)F)nc2N1 (centres undefined) | 13µM*
CC(=O)N1CCCC(c2nn(C)c(=O)n2Cc2ccccc2)C1 (centres undefined) | i
Cn1cc(-c2cnc3[nH]cc(CC(=O)Nc4cccc(F)c4)c3c2)cn1 | 6.3µM*
CC(=O)N(Cc1cccnc1)c1nc2ccc(F)cc2s1 | 7%
CC(=O)Nc1ccc(C(=O)N[C@@H]2CCOC[C@H]2OCc2ccccn2)cc1 | -8%
O=C(Cc1ccccc1F)Nc1ccc2c(N3CCCCC3)ncnc2c1 | 13µM*
COCC1(CNC(=O)c2nc3ccccc3[nH]2)C[C@@H](O)[C@@H](O)C1 (some centres undefined) | 9%[44.1 µM]
CCC1c2nccn2CCCN1C(=O)c1cnc(C)cn1 (centres undefined) | 22%
CN(C)c1ccc(NC(=O)Cn2c(SCc3ccc(F)cc3)nc3ccncc32)cc1 | i
COC(=O)c1ccc2nc(CO[C@H]3CN(Cc4cccc(C#N)c4)C[C@H]3F)[nH]c2c1 | -2%[44.1 µM]
CCc1cccc(NS(=O)(=O)c2ccc3c(c2)CC(C)N3C(=O)C2CC2)c1 (centres undefined) | -16%
